L3MBTL1 block: qHTS Assay for the Inhibitors of L3MBTL1. AlphaScreen L3MBTL1–H3K9me1 peptide binding. Potency, µM (series often up to 57.1 µM), without a hit: at the top dose activity, negative = inhibition, hits mostly inhibitors. 230,000 tested, 0.66% active; also: % is scaled to controls: 0 for no effect and ±100 for the full control effect; nearly all actives have a fitted effect of over 60% in size
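AlphaScreen proximity signal between nickel-chelate acceptor and streptavidin donor beads (final 10 ug/mL) reports binding of 50 nM L3MBTL1 to 75 nM biotin-H3 K9me1 peptide; complex incubated with compounds 30 min at room temperature; cefsulodin titration as control.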
Sfp PPTase inh: qHTS Assay for Inhibitors of Bacillus subtilis Sfp phosphopantetheinyl transferase (PPTase) | Biochemical Sfp PPTase activity, qHTS | Potency, µM, for the others: largest response in the series, negative = inhibition, hits mostly inhibitors | 310,000 tested, 3.5% active;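 also: the enzyme is Sfp with the accession as filed and its product quenches rhodamine fluorescence; 0% = enzyme reaction without inhibitor and -100% = no enzyme wells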
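Step 1, compound plus 15 nM Sfp-PPTase, 15 min, room temperature. Step 2, add rhodamine-CoA (5 uM) and BHQ-2-YbbR (12.5 uM). Step 3, read 525/598 nm fluorescence at 0 and 30 min.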
G9a block: qHTS Assay for Inhibitors of Histone Lysine Methyltransferase G9a; Histone-lysine N-methyltransferase EHMT2 (Homo sapiens), Q96KQ7; G9a H3K9 monomethylation, AlphaScreen, 2 h; Potency, µM (titrated, usually from 102 µM), inactives show at the top dose activity, negative = inhibition, usual class: inhibitors; 350,000 tested, 8.8% active; also: % is scaled to controls: 0 for no effect and ±100 for the full control effect; nearly all actives have a fitted effect of over 75% in size
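AlphaScreen detection with an anti-monomethyl H3K9 antibody quantified product after a 2 h room-temperature reaction containing 500 nM biotinylated H3K9 peptide, 20 µM SAM and 20 nM enzyme, which had been preincubated 15 min with compound.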
JMJD2A Tudor inh: qHTS Assay for Inhibitors of JMJD2A-Tudor Domain. AlphaScreen JMJD2A-Tudor / H3K4me3 peptide binding. Potency, µM (highest dose often 114 µM), inactives show top-dose activity change, negative = inhibition, usual class: inhibitors. 390,000 tested, 4.4% active; also: % is scaled to controls: 0 for no effect and ±100 for the full control effect; nearly all actives have a fitted effect of over 50% in size
Target sequence (O75164 whole entry, looked up, the tested form may be a part): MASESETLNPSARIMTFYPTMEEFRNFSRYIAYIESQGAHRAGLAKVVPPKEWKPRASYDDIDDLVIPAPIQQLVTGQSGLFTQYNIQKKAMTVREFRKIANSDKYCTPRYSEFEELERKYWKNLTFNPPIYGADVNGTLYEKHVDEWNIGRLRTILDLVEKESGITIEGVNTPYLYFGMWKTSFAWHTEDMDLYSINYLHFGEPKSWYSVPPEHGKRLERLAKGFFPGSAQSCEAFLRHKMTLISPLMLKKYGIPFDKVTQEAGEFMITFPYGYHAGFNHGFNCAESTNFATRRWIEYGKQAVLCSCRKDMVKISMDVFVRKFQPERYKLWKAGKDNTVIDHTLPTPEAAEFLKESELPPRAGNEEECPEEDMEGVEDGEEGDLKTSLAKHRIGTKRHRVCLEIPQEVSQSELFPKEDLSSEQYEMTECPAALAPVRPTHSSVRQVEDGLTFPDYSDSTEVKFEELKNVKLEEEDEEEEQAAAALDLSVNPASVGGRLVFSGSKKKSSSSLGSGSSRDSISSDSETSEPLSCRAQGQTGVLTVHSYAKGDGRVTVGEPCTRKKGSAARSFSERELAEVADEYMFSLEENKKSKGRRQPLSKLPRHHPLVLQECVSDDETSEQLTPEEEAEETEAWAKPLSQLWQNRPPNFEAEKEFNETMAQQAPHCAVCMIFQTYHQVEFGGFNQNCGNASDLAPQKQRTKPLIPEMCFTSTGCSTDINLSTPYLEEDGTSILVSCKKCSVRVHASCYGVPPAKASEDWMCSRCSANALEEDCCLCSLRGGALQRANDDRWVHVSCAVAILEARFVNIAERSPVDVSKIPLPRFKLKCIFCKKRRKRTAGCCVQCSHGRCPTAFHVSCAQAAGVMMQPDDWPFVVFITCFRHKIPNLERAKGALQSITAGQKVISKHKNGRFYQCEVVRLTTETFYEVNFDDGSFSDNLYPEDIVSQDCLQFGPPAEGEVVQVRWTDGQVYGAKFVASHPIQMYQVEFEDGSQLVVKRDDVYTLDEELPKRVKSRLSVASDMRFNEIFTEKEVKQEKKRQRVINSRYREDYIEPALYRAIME
BAZ2B block: qHTS Assay for Inhibitors of BAZ2B; AlphaScreen BAZ2B-H3K14Ac peptide displacement; 360,000 tested, 4.4% active; Potency, µM (top dose mostly 114 µM), for the others: top-dose activity change, negative = inhibition, usual class: inhibitors; Bromodomain adjacent to zinc finger domain protein 2B (Homo sapiens), Q9UIF8; AID 504333, 2011; also: % is scaled to controls: 0 for no effect and ±100 for the full control effect; nearly all actives have a fitted effect of over 60% in size
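AlphaScreen displacement of biotin-H3(5-23)K14Ac peptide (50 nM final) from BAZ2B (50 nM final) in PBS pH 7.4, 0.01% Tween-20; complex preformed 30 min RT, then compounds (top 110 uM) 30 min RT, beads 20 min dark.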
HP1b chromo inh: HTS for Inhibitors of HP1-beta Chromodomain Interactions with Methylated Histone Tails | Chromobox protein homolog 1 (Homo sapiens), P83916 | AlphaScreen HP1-beta / biotin-H3K9me3 peptide binding | Potency, µM (highest dose often 114 µM), without a hit: at the highest dose activity change, negative = inhibition, most hits filed as inhibitors | 390,000 tested, 0.56% active | AID 540317, 2011; also: nearly all actives have a fitted effect of over 70% in size
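AlphaScreen: HP1-beta (50 nM) preformed 30 min with biotin-H3(1-18)K9me3 peptide (50 nM) in PBS pH 7.4, 0.01% Tween-20. Compound added for 30 min at RT, then streptavidin donor/nickel chelate acceptor beads (10 ug/mL) for 30 min.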
Starred values were filed as active, the others as inactive; ? = inconclusive; / = not tested or not shown; [ ] = remark or other dose. Sampled rows, rich in hits. Any-hit rate of the full collection: about 12%. Calls follow the shape of the dose curve; as a rule, active = well fitted curve in the direction sought with a large enough effect; inconclusive = small, poorly fitted or top-dose-only effect, or another doubt; inactive = no such curve, though single readings can be large; an effect the other way counts as inactive or inconclusive. Potency is read from the fitted curve at half-maximal effect.

SMILES | L3MBTL1 block | Sfp PPTase inh | G9a block | JMJD2A Tudor inh | BAZ2B block | HP1b chromo inh
CCOC(=S)N/C(=N\S(C)(=O)=O)c1ccccc1 | 4% | 20µM* | 16µM* | -11%[11.4 µM] | -19% | 19%
CC(=O)NC1C(c2nc3ccccc3s2)=C(c2ccccc2)C(=O)N1c1ccc(C)cc1 (configuration not stated) | / | 15% | 50µM* | ? | -37% | ?
Cc1ccc(NC(=O)C2CCN(C(=O)[C@@H]3Cc4ccccc4CN3)CC2)c(C)c1 | / | 2% | 45µM* | -32% | -12% | 35%
COc1ccc(C(=O)Nc2nc3nc(-c4ccccc4)cc(=O)n3[nH]2)cc1 | ? | 15% | ? | -13% | 12% | 37%
O=C(N/N=C/c1ccc(Br)cc1)c1cc[n+](Cc2ccccc2)cc1 | -2% | 79µM* | ? | -24% | -7% | 19%
O=C(CN1C(=O)CCc2cc(S(=O)(=O)N3CCCCC3)ccc21)NCc1ccc(Cl)cc1 | / | / | ? | -32% | -1% | -2%
Cc1ccc(Cl)cc1N1CCN(CC(O)COCc2ccco2)CC1 (configuration not stated) | -7% | ? | 11µM* | 7.1µM* | 50µM* | ?
COc1ccc(Cc2nnc(C(=O)NCCCN3CCN(c4ccccc4F)CC3)o2)cc1OC | / | / | -30%[59 µM] | ? | -31% | -27%
CCOc1cc(CNc2cccc3ccccc23)cc(Br)c1OCC(=O)NC(C)(C)C | / | 17% | -3%[12.7 µM] | -34% | -7% | 2%
CS(=O)(=O)Nc1ccccc1C(=O)NCc1ccco1 | 25%[11.4 µM] | 2% | 13µM* | -2% | -2% | 48%
Cc1sc2ncnc(Sc3ccccc3C(=O)Nc3ccc(C#N)cc3)c2c1C | -18% | -5% | ? | -16% | -28% | 12%
N#CC1=C(N)Oc2c(ccc3cccnc23)C1c1ccccc1 (configuration not stated) | -9% | 9% | 6%[59 µM] | -26% | -28% | 21%
Cc1ccc(CNC(=O)c2ccc3c(c2)nc2n3CCCC2)cc1 | / | / | 10%[59 µM] | 1% | 2% | 25%[57 µM]
NCCC[C@@H](CC(=O)N[C@@H]1CCCC[C@H]1C(=O)N[C@H](CC(=O)N[C@@H](CCC(=O)O)CC(=O)O)Cc1ccccc1)NC(=O)C[C@H](Cc1c[nH]c2ccccc12)NC(=O)[C@@H]1CCCC[C@H]1N | / | 0% | / | / | / | /
O=c1cc(-c2ccccc2)c2c([nH]1)CCCC2 | -2% | 7% | ? | -11% | -6% | 6%
CCc1cccc(OCC(=O)N(C)CC(=O)Nc2cccc(F)c2)c1 | -2% | / | 50µM* | -10% | 9% | 19%
CCC(CO)Oc1cc(NCc2ccccc2C)c2ncn(C(C)C)c2c1 (configuration not stated) | -7% | / | / | ? | / | 1%
CCOC(=O)C1=C(C)c2ccccc2N(C(=O)OC)C1(C)C(=O)OCC (configuration not stated) | -2% | 3.5µM* | 26% | -2% | / | 51%
CCOC(=O)N1CCN(c2cc3[nH]c(=S)[nH]c3cc2F)CC1 | 4% | 23% | 2.2µM* | 45µM* | 4% | -29%
Cn1c(=O)c2c(nc(CN3CCc4ccccc4C3)n2CCCO)n(C)c1=O | / | 12% | 11µM* | 1% | -14% | 39%
COc1ccc(CNC(=O)CN2N=C(c3ccccc3)CCC2=O)c(OC)c1 | / | / | 5%[59 µM] | 2% | 2% | 33%
CCOc1ccccc1N1CCN(CC(=O)Nc2nc(C)c(C(=O)N(C)C)s2)CC1 | / | -5% | / | 14µM* | -6% | 1%
COCCN1CCC(CNCc2cn(-c3cc(C)ccc3C)nc2-c2ccccc2)C1 (configuration not stated) | -17% | 50µM* | -9% | -33% | 2% | 22%
O=C(c1cc(COc2ccc(F)cc2Cl)on1)N1CCCCCCC1 | / | 0% | 62% | 20µM* | 46% | 79%
Cc1cc(=S)c2cccc(C)c2[nH]1 | -5% | 35µM* | 56µM* | -20% | -30% | -16%
SMILES | L3MBTL1 block | Sfp PPTase inh | G9a block | JMJD2A Tudor inh | BAZ2B block | HP1b chromo inh
Cc1cc2oc(=O)cc(CN(C)Cc3ccccc3)c2cc1C(C)C | / | -15% | -7%[2.33 µM] | 61% | 25% | 30%
COc1cc(C)ccc1NC(=O)Cc1csc(NC(=O)Nc2ccccc2OC)n1 | -4% | / | 13µM* | -31% | ? | 7%
NC(=O)c1oc2ccccc2c1NC(=O)C1CC(=O)N(c2ccccc2)C1 (configuration not stated) | 4% | / | 45µM* | -12% | 0% | 29%
c1ccc(CNc2nc(-c3ccc4c(c3)OCO4)nc3ccccc23)cc1 | / | 4% | 10%[0.501 µM] | / | / | /
O=C(NCC(=O)N1CCN(c2cccc(Cl)c2)CC1)c1ccc(Br)o1 | 3% | / | 12% | -11% | 0% | 18%
CCc1sc(-c2cc3ccccc3oc2=O)nc1-c1ccc(C)cc1 | / | / | / | 139%[57.1 µM] | / | 185%[57 µM]
COc1ccccc1Cc1nc2ccccc2nc1SCC(=O)Nc1cccc(Cl)c1C | / | / | 6%[59 µM] | 7% | 3% | 27%[57 µM]
O=C(COC(=O)c1ccc2ncsc2c1)Nc1cccc(Cl)c1 | 0% | / | 4%[12.7 µM] | 0% | 2% | 39%
Cc1ccc(S(=O)(=O)/N=C(/NC(=S)Nc2ccccc2)c2ccccc2)cc1 | / | -15% | ? | -13% | 6% | -10%
NC(=S)NN=C1C2CC3CC(C2)CC1C3 | 7% | 32µM* | 14µM* | -17% | -11% | -24%
CCN(CC)CCN(Cc1cc2ccc(C)c(C)c2[nH]c1=O)C(=S)NCc1ccco1 | -1% | 56µM* | 50µM* | ? | ? | ?
Cc1cc(C)c2c(=O)cc(C(=O)Nc3ccc(S(=O)(=O)Nc4onc(C)c4C)cc3)oc2c1 | / | / | -40%[59 µM] | -35% | ? | -5%
COc1cc(-c2nn3c(COc4ccccc4)nnc3s2)cc(OC)c1OC | 3% | 56µM* | 5µM* | -20% | -2% | ?
CCCCCCCCCCCCCCCCCC(=O)NCC(COP(=O)([O-])OCC[N+](C)(C)C)OCC (configuration not stated) | / | / | 13µM* | / | / | /

Compound activity deposited in PubChem by National Center for Advancing Translational Sciences (NCATS).
